Source: the antibiotic and cytotoxicity screens of Wong et al. (2023)
The whole screen tested about 39,000 compounds, of which about 1,500 (3.8%) were called active. Only a selection was taken, and actives are over-represented in it overall.

The compounds below were run on HSkMC (human skeletal muscle cells) (assay: cytotoxicity call (relative viability < 0.9)). Settings: 10 µM.

With Cc1ccc(C(N)=S)c(=O)[nH]1 as the compound, how does the cytotoxicity call read?
Its cytotoxicity call is “inactive”.

With C[C@@H]1CN([C@@H](C)CO)C(=O)Cc2cc(NS(=O)(=O)c3ccccc3)ccc2O[C@H]1CN(C)Cc1ccc(Oc2ccccc2)cc1 as the compound, how does the cytotoxicity call read?
Its cytotoxicity call is “inactive”.

C[C@@H]1CN([C@@H](C)CO)C(=O)c2cc(NC(=O)C3CC3)ccc2O[C@H]1CN(C)S(=O)(=O)c1ccc(F)cc1 was tested. Which cytotoxicity call did it give?
The cytotoxicity call was “inactive”.

How did the cytotoxicity call turn out when Cc1noc(C)c1S(=O)(=O)Nc1ccc2c(c1)C(=O)N([C@H](C)CO)C[C@H](C)[C@H](CN(C)Cc1ccc(Cl)c(Cl)c1)OCCCC[C@@H](C)O2 was run?
The cytotoxicity call was “inactive”.

With Cc1ccc(S(=O)(=O)N(C)C[C@@H]2Oc3c(NC(=O)c4cnccn4)cccc3C(=O)N([C@H](C)CO)C[C@@H]2C)cc1 as the compound, how does the cytotoxicity call read?
Its cytotoxicity call is “inactive”.

With Cc1ccc(S(=O)(=O)Nc2ccc3c(c2)C(=O)N([C@H](C)CO)C[C@@H](C)[C@H](CN(C)Cc2ccc(C(F)(F)F)cc2)OCCCC[C@@H](C)O3)cc1 as the compound, how does the cytotoxicity call read?
The cytotoxicity call was “inactive”.

Which cytotoxicity call does the source give for C[C@@H]1CN([C@H](C)CO)C(=O)c2cc(NC(=O)Nc3ccc(C(F)(F)F)cc3)ccc2O[C@@H](C)CCCCO[C@H]1CN(C)Cc1ccc(C(F)(F)F)cc1 here?
Its cytotoxicity call is “active”.

Which cytotoxicity call does the source give for C[C@@H]1CCCCO[C@@H](CN(C)Cc2ccc(C(=O)Nc3ccccc3N)cc2)[C@@H](C)CN([C@H](C)CO)C(=O)c2cc(NC(=O)Nc3ccc(C(F)(F)F)cc3)ccc2O1 here?
Its cytotoxicity call is “active”.

C[C@H](CO)N1C[C@H](C)[C@H](CN(C)Cc2ccc3c(c2)OCO3)OCCCC[C@H](C)Oc2ccc(NC(=O)Nc3cccc4ccccc34)cc2C1=O was tested. Which cytotoxicity call did it give?
Its cytotoxicity call is “active”.

How did the cytotoxicity call turn out when CNC(=O)CN1CCO[C@H]2CN(C(=O)c3cnccn3)C[C@@H]21 was run?
Its cytotoxicity call is “inactive”.

C[C@H]1CN([C@@H](C)CO)C(=O)c2cc(NC(=O)CCCCCC(=O)Nc3ccccc3N)ccc2O[C@H]1CN(C)Cc1ccc(-c2ccccc2)cc1 was tested. Which cytotoxicity call did it give?
The cytotoxicity call was “inactive”.

How did the cytotoxicity call turn out when C[C@H]1CN([C@@H](C)CO)C(=O)Cc2cc(NS(=O)(=O)c3ccc(F)cc3)ccc2O[C@@H]1CN(C)Cc1ccc(Cl)c(Cl)c1 was run?
The cytotoxicity call was “inactive”.

With CCc1ccc(/C=C2\SC(=O)N(CCCCCCNC(=O)c3ccc(Nc4ccc([N+](=O)[O-])c5nonc45)cc3)C2=O)cc1 as the compound, how does the cytotoxicity call read?
Its cytotoxicity call is “inactive”.

How did the cytotoxicity call turn out when C[C@H](CO)N1C[C@H](C)[C@@H](CN(C)Cc2ccc(-c3ccccc3)cc2)Oc2ccc(NC(=O)Nc3ccccc3)cc2C1=O was run?
Its cytotoxicity call is “inactive”.

With C[C@@H]1CN([C@H](C)CO)C(=O)Cc2cc(NC(=O)Nc3ccc(C(F)(F)F)cc3)ccc2O[C@@H]1CN(C)C(=O)Nc1ccc(C(F)(F)F)cc1 as the compound, how does the cytotoxicity call read?
The cytotoxicity call was “active”.

With COc1ccc(CN(C)C[C@@H]2Oc3ccc(NC(=O)C4CC4)cc3CC(=O)N([C@@H](C)CO)C[C@@H]2C)cc1 as the compound, how does the cytotoxicity call read?
The cytotoxicity call was “inactive”.

With C[C@@H]1CN([C@H](C)CO)C(=O)Cc2cc(NC(=O)Cc3cn(C)c4ccccc34)ccc2O[C@@H]1CN(C)Cc1ccc(Cl)c(Cl)c1 as the compound, how does the cytotoxicity call read?
The cytotoxicity call was “inactive”.

Cc1noc(C)c1S(=O)(=O)N(C)C[C@H]1Oc2ccc(NS(=O)(=O)c3cn(C)cn3)cc2CC(=O)N([C@@H](C)CO)C[C@@H]1C was tested. Which cytotoxicity call did it give?
Its cytotoxicity call is “inactive”.

With C[C@@H]1CN([C@H](C)CO)C(=O)c2cc(NC(=O)Nc3ccc(C(F)(F)F)cc3)ccc2O[C@@H]1CN(C)Cc1ccc(Oc2ccccc2)cc1 as the compound, how does the cytotoxicity call read?
Its cytotoxicity call is “active”.

Which cytotoxicity call does the source give for C[C@H](CO)N1C[C@H](C)[C@@H](CN(C)C(=O)Nc2cccc3ccccc23)Oc2c(NC(=O)c3nc4ccccc4s3)cccc2C1=O here?
Its cytotoxicity call is “active”.

With C[C@@H]1CCCCO[C@H](CN(C)C(=O)c2ccccc2)[C@@H](C)CN([C@@H](C)CO)C(=O)c2cc(NC(=O)c3ccccc3)ccc2O1 as the compound, how does the cytotoxicity call read?
The cytotoxicity call was “inactive”.

Cc1cccc(S(=O)(=O)N2C[C@H](O)COC[C@H]3O[C@H](CC(=O)NCc4ccncn4)CC[C@@H]32)c1 was tested. Which cytotoxicity call did it give?
The cytotoxicity call was “inactive”.

How did the cytotoxicity call turn out when C[C@@H]1CN([C@@H](C)CO)S(=O)(=O)c2ccc(C#CC3CC3)cc2O[C@@H]1CN(C)C(=O)c1cccc(F)c1 was run?
Its cytotoxicity call is “inactive”.

With Cc1ccc(S(=O)(=O)N[C@@H]2CC[C@@H](CC(=O)N3CCC(Cc4ccccc4)CC3)O[C@H]2CO)cc1 as the compound, how does the cytotoxicity call read?
Its cytotoxicity call is “inactive”.

How did the cytotoxicity call turn out when COc1ccc(NC(=O)N(C)C[C@H]2OCCCC[C@@H](C)Oc3ccc(NC(=O)NC(C)C)cc3C(=O)N([C@H](C)CO)C[C@@H]2C)cc1 was run?
The cytotoxicity call was “inactive”.

Which cytotoxicity call does the source give for C[C@@H]1CN([C@H](C)CO)C(=O)c2cc(NS(=O)(=O)c3ccc(Cl)cc3)ccc2O[C@H]1CN(C)Cc1ccc(C(F)(F)F)cc1 here?
Its cytotoxicity call is “inactive”.

COc1ccc2c3c([nH]c2c1)[C@H](CO)N(C[C@]13CCN(CC1)C(=O)c1ccncc1)C(=O)c1ccncc1 was tested. Which cytotoxicity call did it give?
The cytotoxicity call was “inactive”.

COCC#Cc1cnc2c(c1)C(=O)N([C@@H](C)CO)C[C@@H](C)[C@H](CN(C)C(=O)c1cnccn1)O2 was tested. Which cytotoxicity call did it give?
Its cytotoxicity call is “inactive”.

With Cc1ccc(S[C@]2(C(=O)NCCCN(C)C)CC(=O)N(Cc3ccccc3C(F)(F)F)[C@@H]2c2ccc(CO)cc2I)cc1 as the compound, how does the cytotoxicity call read?
Its cytotoxicity call is “inactive”.

C[C@H]1CN([C@@H](C)CO)S(=O)(=O)c2ccc(C3=CCCCC3)cc2O[C@H]1CN(C)S(=O)(=O)c1cn(C)cn1 was tested. Which cytotoxicity call did it give?
Its cytotoxicity call is “inactive”.

For C[C@H](CO)N1C[C@H](C)[C@H](CN(C)C(=O)Nc2cccc(C(F)(F)F)c2)OCc2ccccc2-c2c(n(C)c3ccccc23)C1=O, which cytotoxicity call is on record?
The cytotoxicity call was “active”.

How did the cytotoxicity call turn out when C[C@@H]1CCCCO[C@@H](CN(C)S(=O)(=O)c2cccs2)[C@@H](C)CN([C@@H](C)CO)C(=O)c2cc(NC(=O)Nc3ccccc3)ccc2O1 was run?
The cytotoxicity call was “inactive”.

Which cytotoxicity call does the source give for O=C(CCc1cn(CC(=O)N2CCC3(CC2)C(=O)NCN3c2ccccc2)nn1)NO here?
Its cytotoxicity call is “inactive”.

How did the cytotoxicity call turn out when CC(C)(C)S(=O)N1Cc2cc(C(=O)NCc3ccc(Oc4ccccc4)cc3)nc(-c3cccc(C#CCC4CCCC4)c3)c2[C@@H]1CCO (stereo not given in full) was run?
Its cytotoxicity call is “active”.

For CC(C)NC(=O)Nc1ccc2c(c1)C(=O)N([C@H](C)CO)C[C@@H](C)[C@@H](CN(C)Cc1ccc3c(c1)OCO3)O2, which cytotoxicity call is on record?
Its cytotoxicity call is “inactive”.

How did the cytotoxicity call turn out when C[C@@H]1CCCCO[C@@H](CN(C)Cc2ccc(C(F)(F)F)cc2)[C@H](C)CN([C@@H](C)CO)C(=O)c2cc(NC(=O)Nc3ccccc3)ccc2O1 was run?
The cytotoxicity call was “inactive”.

With Cn1cnc(CCNC(=O)C[C@H]2CC[C@H]3[C@@H](COC[C@H](O)CN3C(=O)Nc3ccc(Cl)cc3)O2)c1 as the compound, how does the cytotoxicity call read?
Its cytotoxicity call is “inactive”.

Cc1noc(C)c1S(=O)(=O)Nc1ccc2c(c1)C(=O)N([C@H](C)CO)C[C@H](C)[C@H](CN(C)C(=O)Nc1cccc3ccccc13)OCCCC[C@@H](C)O2 was tested. Which cytotoxicity call did it give?
Its cytotoxicity call is “inactive”.

With COc1ccc([Si](C)(C)[C@H]2[C@H](CC(=O)N3Cc4ccccc4C[C@H]3CO)O[C@@]3(C(=O)N(Cc4cccc(N5CCC5=O)c4)c4ccccc43)[C@@H]2C)cc1 as the compound, how does the cytotoxicity call read?
The cytotoxicity call was “inactive”.

How did the cytotoxicity call turn out when C[C@H]1CN([C@@H](C)CO)C(=O)c2cc(NC(=O)Cc3cn(C)c4ccccc34)ccc2O[C@H]1CN(C)Cc1ccc(Oc2ccccc2)cc1 was run?
Its cytotoxicity call is “inactive”.

COc1cccc(OCc2ccc(Cn3nc(NC(=O)NCc4ccc(F)cc4)c4ccccc43)cc2)c1 was tested. Which cytotoxicity call did it give?
The cytotoxicity call was “inactive”.

For C[C@H](CO)N1C[C@H](C)[C@@H](CN(C)C(=O)C2CCCCC2)OCCCC[C@H](C)Oc2ccc(NS(=O)(=O)c3cccs3)cc2C1=O, which cytotoxicity call is on record?
The cytotoxicity call was “inactive”.

How did the cytotoxicity call turn out when CC(C)(O)C#Cc1ccc([C@H]2[C@@H](CO)N3CCCCN(S(C)(=O)=O)C[C@@H]23)cc1 was run?
Its cytotoxicity call is “inactive”.

C[C@@H]1CN([C@@H](C)CO)S(=O)(=O)c2ccc(C#CC3(O)CCCC3)cc2O[C@H]1CN(C)C(=O)Nc1ccccc1 was tested. Which cytotoxicity call did it give?
The cytotoxicity call was “inactive”.

Which cytotoxicity call does the source give for Cc1cc(C(=O)Nc2cccc3c2O[C@H](CN(C)Cc2ccncc2)[C@H](C)CN([C@H](C)CO)C3=O)n(C)n1 here?
The cytotoxicity call was “inactive”.

How did the cytotoxicity call turn out when CC(C)(C)S(=O)N1Cc2cc(C(=O)NCc3ccc4c(c3)OCO4)nc(-c3cccc(C#CCC4CCCC4)c3)c2[C@H]1CCO (stereo not given in full) was run?
The cytotoxicity call was “inactive”.

CC12CCC3c4ccc(O)cc4CCC3C1CCC2O (stereo not given) was tested. Which cytotoxicity call did it give?
Its cytotoxicity call is “inactive”.

Which cytotoxicity call does the source give for Oc1ccc(O)cc1 here?
Its cytotoxicity call is “inactive”.

For COc1ccccc1S(=O)(=O)N[C@H]1C=C[C@H](CC(=O)N2CCN(C)CC2)O[C@@H]1CO, which cytotoxicity call is on record?
Its cytotoxicity call is “inactive”.

C[C@@H]1CCCCO[C@H](CN(C)Cc2ccc(C(F)(F)F)cc2)[C@H](C)CN([C@H](C)CO)C(=O)c2cc(NC(=O)NC3CCCCC3)ccc2O1 was tested. Which cytotoxicity call did it give?
The cytotoxicity call was “active”.

Which cytotoxicity call does the source give for C[C@H](CO)N1C[C@H](C)[C@H](CN(C)C(=O)c2ccccc2)OCCCC[C@H](C)Oc2ccc(NS(=O)(=O)c3ccccc3)cc2C1=O here?
Its cytotoxicity call is “inactive”.

For C[C@H]1CN([C@@H](C)CO)C(=O)c2cccc(NC(=O)Nc3ccc(F)cc3)c2O[C@@H]1CN(C)Cc1ccc(-c2ccccc2)cc1, which cytotoxicity call is on record?
Its cytotoxicity call is “inactive”.

COc1cc2c(N3CCN(C(=O)Nc4ccc(OC(C)C)cc4)CC3)ncnc2cc1OCCCN1CCCCC1 was tested. Which cytotoxicity call did it give?
Its cytotoxicity call is “inactive”.

How did the cytotoxicity call turn out when COc1ccc(CN(C)C[C@@H]2Oc3ccc(NC(=O)Nc4ccc(C(F)(F)F)cc4)cc3C(=O)N([C@H](C)CO)C[C@@H]2C)cc1 was run?
The cytotoxicity call was “active”.

For COc1ccc(NC(=O)N2C[C@H](O)COC[C@H]3O[C@@H](CC(=O)NCc4ccccc4OC)CC[C@@H]32)cc1, which cytotoxicity call is on record?
The cytotoxicity call was “inactive”.

C[C@@H]1CN([C@H](C)CO)C(=O)c2c(c3ccccc3n2C)-c2ccccc2CO[C@@H]1CN(C)Cc1ccccc1C(F)(F)F was tested. Which cytotoxicity call did it give?
Its cytotoxicity call is “active”.

With COc1ccc(NC(=O)Nc2ccc3c(c2)C(=O)N([C@H](C)CO)C[C@H](C)[C@H](CN(C)S(=O)(=O)c2cccs2)OCCCC[C@H](C)O3)cc1 as the compound, how does the cytotoxicity call read?
The cytotoxicity call was “inactive”.

With NCc1cccc(-c2ccccc2)c1 as the compound, how does the cytotoxicity call read?
The cytotoxicity call was “inactive”.

Which cytotoxicity call does the source give for C[C@@H]1CN([C@@H](C)CO)C(=O)Cc2cc(NC(=O)Nc3ccc(C(F)(F)F)cc3)ccc2O[C@@H]1CN(C)C(=O)Nc1ccccc1 here?
The cytotoxicity call was “active”.

Which cytotoxicity call does the source give for COCC(=O)Nc1ccc2c(c1)OC[C@H](C)N(Cc1cccc(F)c1)C[C@H](C)[C@@H](OC)CN(C)C2=O here?
Its cytotoxicity call is “inactive”.

For O=C(c1ccc(Cl)cc1)n1c2ccccc2c2ccccc21, which cytotoxicity call is on record?
The cytotoxicity call was “inactive”.

For CCc1c(C)c2cc3c(-c4ccccc4)coc3cc2oc1=O, which cytotoxicity call is on record?
The cytotoxicity call was “inactive”.

With C[C@H]1CCCCO[C@H](CN(C)C(=O)Cc2ccccc2)[C@@H](C)CN([C@@H](C)CO)C(=O)c2cc(NC(=O)Nc3ccccc3)ccc2O1 as the compound, how does the cytotoxicity call read?
Its cytotoxicity call is “inactive”.

For COc1ccc(S(=O)(=O)N(C)C[C@@H]2Oc3ccc(N(C)C)cc3CC(=O)N([C@@H](C)CO)C[C@H]2C)cc1, which cytotoxicity call is on record?
Its cytotoxicity call is “inactive”.

With COc1ccc(S(=O)(=O)Nc2ccc3c(c2)C(=O)N([C@H](C)CO)C[C@H](C)[C@H](CN(C)Cc2ccc(-c4ccccc4)cc2)O3)cc1 as the compound, how does the cytotoxicity call read?
Its cytotoxicity call is “inactive”.
